This note sets out measurements from ChEMBL document CHEMBL3433997, “St. Jude Leishmania screening dataset” (2016).

What is called inhibition is the relative decrease from the control value, in per cent.

Common to all, as to assay type: functional
For experiment [1], the target named is Solute carrier family 2, facilitated glucose transporter member 1 (Homo sapiens) (UniProt P11166). The experiment is described as follows: ST_JUDE_LEISH: Cytotoxicity at 2uM final concentration against transgenic Leishmania Mexicana promastigotes LmGLUT1 that are glucose transport deficient and complemented with the human glucose transporter GLUT1. Activity is measured by DNA content using SYBR green in vitro.

In experiment [2] the target is Hexose transporter 1 (Plasmodium falciparum) (UniProt O97467). The experiment is described as follows: ST_JUDE_LEISH: Cytotoxicity at 2uM final concentration against transgenic Leishmania Mexicana promastigotes LmPfHT that are glucose transport deficient and complemented with the Plasmodium falciparum hexose transporter. Activity is measured by DNA content using SYBR green in vitro.

Experiment [3] concerns the target Glucose transporter (Leishmania mexicana) (UniProt O61059). The experiment is described as follows: ST_JUDE_LEISH: Cytotoxicity at 2uM final concentration against transgenic Leishmania Mexicana promastigotes LmGT2 that are glucose transport deficient and complemented with the L. Mexicana glucose transporter 2. Activity is measured by DNA content using SYBR green in vitro.

Solute carrier family 2, facilitated glucose transporter member 1 (Homo sapiens), sequence (P11166 whole entry): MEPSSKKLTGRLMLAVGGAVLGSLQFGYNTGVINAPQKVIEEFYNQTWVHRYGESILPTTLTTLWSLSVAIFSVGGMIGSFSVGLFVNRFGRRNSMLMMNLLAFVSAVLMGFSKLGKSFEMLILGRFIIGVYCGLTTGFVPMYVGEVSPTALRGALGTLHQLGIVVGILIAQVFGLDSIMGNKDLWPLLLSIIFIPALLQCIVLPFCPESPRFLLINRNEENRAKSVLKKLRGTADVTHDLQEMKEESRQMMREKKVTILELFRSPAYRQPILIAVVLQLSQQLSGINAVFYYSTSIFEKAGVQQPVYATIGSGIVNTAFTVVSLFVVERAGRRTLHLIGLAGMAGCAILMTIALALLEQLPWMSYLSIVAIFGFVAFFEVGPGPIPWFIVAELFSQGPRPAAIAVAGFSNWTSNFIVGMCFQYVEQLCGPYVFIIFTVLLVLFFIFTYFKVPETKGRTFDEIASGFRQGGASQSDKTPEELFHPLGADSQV

As to `CS(=O)(=O)NCCCNCc1cccc(-c2csc(-c3nc4ccccc4[nH]3)c2)c1`, the inhibition in experiment [1] is -0.84%; in experiment [2], -0.51%; in experiment [3] it was -0.84%.
For `CCN(CCNc1nc(NCCc2cnc[nH]2)nc(N(CCC#N)Cc2ccccc2)n1)c1cccc(C)c1`, the inhibition in experiment [1] is 12.1%; in experiment [2], 12.8%; in experiment [3], 6.78%.
Take `O=C(/C=C/c1ccc(F)cc1)NC1CCC(CCN2CCc3ccccc3CC2)CC1` (stereo unspecified): the results for the inhibition in experiment [1], in experiment [2] and in experiment [3] were 7.03%, 5.64% and 2.76%, respectively.
The matching figures for `Cc1cc(-c2cccc3c(C(=O)N4CCc5cc6nccc(N7CCN8CCC[C@H]8C7)c6cc54)cccc23)cc(C)n1`: 1.99%, -1.7% and 2.83%.
For `O=C(/C=C/c1ccc(Cl)c(Cl)c1)N1CCC(CN2CCC(Cc3c[nH]c4ccccc34)CC2)CC1` the same measures were 4.43%, 4.8% and 3.96%.
As for `Cc1noc(C)c1-c1cccc(CNCc2ccc(-c3cccc(-c4nc5cc(C(F)(F)F)ccc5[nH]4)c3)cc2)c1`, the inhibition is -0.48% in experiment [1], 1.3% in experiment [2] and 1.67% in experiment [3].
Take `COc1ccc(Cn2c(Nc3cccc(C(F)(F)F)c3)nc3cc(C(=O)NCCN4CCCC4)ccc32)cc1Cl`: the results for the inhibition in experiment [1], in experiment [2] and in experiment [3] were 0.36%, -0.47% and 0.72%, respectively.
For `Oc1ccc(CCNc2nc(NCc3ccccc3-c3ccc(C(F)(F)F)cc3)nc(NC3CCNCC3)n2)cc1` the same measures were 1.32%, 0.48% and 0.66%.
For `Cc1cc(NC(=O)c2cc(Br)ccc2Cl)n(-c2nc(C)c(C)c(=O)[nH]2)n1` the same measures were -1.92%, -1.98% and -4.55%.
The matching figures for `Cc1cc(NCCc2ccccc2)nc(NC(=N)Nc2cccc(F)c2)n1`: 2.17%, 3.28% and -0.09%.
As for `O=C(Nc1cccc(-c2ccc(CN3CCC(O)CC3)cc2)c1)c1cccc(Cl)c1`, the values for the inhibition in experiment [1], in experiment [2] and in experiment [3] were 3.01%, 3.03% and 2.17%, respectively.
For `c1cncc(CNc2ncc(-c3ccsc3)c(-c3nccs3)n2)c1` the same measures were 5.96%, 8.95% and 7.02%.
Turning to `COc1ccccc1COc1c(C)nc(N)nc1N`, the inhibition in experiment [1] was -1.13%; in experiment [2] it was -0.61%; in experiment [3], -1.06%.
As to `COc1ccccc1-c1cccc2c(NC(=O)Nc3ccc4nccc(N5CCN(C)CC5)c4c3)ccnc12`, the inhibition in experiment [1] is 1.85%; in experiment [2] it was 2.74%; in experiment [3] it was 2.18%.
With `Cc1cccc2nc(-c3ccc(-c4cccc(NC(=O)NCc5ccccc5)c4)cc3)[nH]c12`, the inhibition was 0.35% in experiment [1], 1.64% in experiment [2] and 1.98% in experiment [3].
The matching figures for `OC(CN1CCN(c2cccc(Cl)c2)CC1)C(c1ccccc1)c1ccccc1` (stereo unspecified): -1.02%, 2.99% and -2.94%.
With `Nc1ncc(-c2ccsc2)c2ccc(-c3ccc4cn[nH]c4c3)cc12`, the inhibition in experiment [1] turned out to be 3.11%; in experiment [2], 1.38%; in experiment [3] it was 5.29%.
The matching figures for `COc1ccc(NC(=O)Nc2ccc(-c3ccncc3)c(Cl)c2)cc1N1CCN(C)CC1`: -1.37%, -0.91% and -2.2%.
The matching figures for `Cc1nnsc1C(=O)Nc1cccc(-c2ccc(-c3nc4cc(F)ccc4[nH]3)s2)c1`: 1.06%, 0.37% and -2.44%.
For `NCc1ccc(CNCc2cccc(-c3ccc(-c4nc5ccccc5[nH]4)cc3)c2)cc1` the same measures were 13.5%, 11.8% and 12.4%.
Regarding `Cc1c(Cc2ccc(F)cc2)c(Cl)nc2nc(N)nc(N)c12`, the inhibition in experiment [1] is 0.75%; in experiment [2] it was 0.4%; in experiment [3] it was -0.27%.
The matching figures for `CCCN(CCCCNC(=O)c1ccc(-c2cccnc2)cc1)C1CCc2c(O)cccc2C1` (stereo unspecified): 3.63%, 2.13% and 3.11%.
For `CC(c1cccc(S(=O)(=O)NCc2ccc(Cl)cc2Cl)c1)N1CCC(N2CCCCC2)CC1` (stereo unspecified) the same measures were 8.44%, 4.33% and 3.71%.
Regarding `COc1cccc2cc(C(=O)N[C@@H](CC(C)C)C(=O)N[C@H](/C=N/NC(=O)c3ccccc3)Cc3c[nH]cn3)oc12`, the inhibition in experiment [1] turned out to be 2.75%; in experiment [2], 0.99%; in experiment [3], 3.92%.
For `O=C(/C=C/c1ccc(Cl)c(Cl)c1)NCCCCCCN1CCCN(C(=O)Nc2cc(F)cc(F)c2)CC1` the same measures were 0.71%, 1.42% and -1.02%.
For `Cc1cc(N[C@@H](Cc2ccccc2)C(=O)NCc2cccc(F)c2)nc(NCCOc2ccccc2)n1` the same measures were 4.2%, -1.41% and -0.15%.
As to `Cc1c[nH]c(-c2cccc(C(=O)NC3CCC(CCN4CCc5ccc(C#N)cc5CC4)CC3)c2)n1` (stereo unspecified), the inhibition in experiment [1] worked out at 2.16%; in experiment [2], 1.04%; in experiment [3], 1.55%.
For `CC(C)(C)c1ccc(NC(=O)c2ccc(CN3CCCN(Cc4cccc(F)c4)CC3)cc2)cc1` the same measures were 13.7%, 13.3% and 11.8%.
For `COc1cc(NCCCNC(=O)c2ccc(Cl)c(Cl)c2)nc2ccccc12` the same measures were 5.42%, 5.69% and 5.08%.
The matching figures for `CN(C)CCCOc1ccc(CNCc2cccc(Oc3ccc(Cl)cc3)c2)cc1`: 6.24%, 2.32% and 3.82%.
As for `CNC(=O)C(NC(=O)c1ccccc1C(=O)OC)c1ccccc1` (stereo unspecified), the inhibition was 1.77% in experiment [1], 0.32% in experiment [2] and -2.13% in experiment [3].
The matching figures for `COc1ccc(S(=O)(=O)NCCCC2CCN(CCCCCNC(=O)C=Cc3ccc(Cl)c(Cl)c3)CC2)cc1`: 0.69%, 0.8% and 3.65%.
